hcDAF-12 act: activators of H. contortus DAF-12 nuclear receptor | HEK293 hcDAF-12 lit1-tk-luc reporter, luminescence; 0% DMSO, 100% Δ7-dafachronic acid | activation, % at 6.8 µM | hit rate 1.4% among 370,000 | AID 652067;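 active = activation above the mean of all tested compounds plus 3 SD, cut at about 5.5% in these data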
SMARCA2 activ: SMARCA2 function activation, primary screen; hit rate 1% among 370,000; AID 652017; MG213 cells, MMTV-luciferase reporter, dexamethasone, overnight; activation, % at 9.1 µM; in the data active = activation above about 7.8%
DAX1 inh-1: inhibitors of human orphan nuclear receptor DAX1 (NR0B1); HEK293 Gal4-DAX1 luciferase reporter, luminescence; hit rate 0.99% among 340,000; AID 504766; inhibition, % at 6.75 µM;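 active = inhibition above the mean over all tested compounds plus 3 SD, cut at about 4.2% in these data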;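 note: inhibition shows as a rise in luminescence from relieved DAX1 repression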
Target sequence (P51843 207-470 limits assumed): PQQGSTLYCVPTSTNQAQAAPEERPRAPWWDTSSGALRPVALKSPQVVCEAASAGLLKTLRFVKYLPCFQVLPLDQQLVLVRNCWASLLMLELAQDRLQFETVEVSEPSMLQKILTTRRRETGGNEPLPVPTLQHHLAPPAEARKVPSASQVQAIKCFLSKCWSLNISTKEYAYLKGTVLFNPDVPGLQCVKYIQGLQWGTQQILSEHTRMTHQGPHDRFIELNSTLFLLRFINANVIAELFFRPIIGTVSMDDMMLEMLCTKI
DAX1 inh-2: blocks DAX1 repression of SF-1 activated StAR promoter | HEK293T StAR-luciferase reporter, SF-1/DAX-1 repression relief | AID 652010 | hit rate 1.1% among 370,000 | inhibition, % at 6.8 µM;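 active = inhibition above the mean over all tested compounds plus 3 SD, cut at about 3.6% in these data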;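 note: higher inhibition means more luminescence from relief of DAX-1 repression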
hgDAF-12 ag: hgDAF-12 agonism, primary luciferase screen | HEK293 GAL4-hgDAF12 UAS-luciferase reporter, agonist luminescence; normalized to butyrate control | activation, % at 6.8 µM | hit rate 1.8% among 370,000;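 active = activation above a cutoff set at the mean of all screened compounds plus 3 SD, cut at about 10% in these data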
ssDAF12 agonist: activators of S. stercoralis DAF-12 nuclear receptor; hit rate 1% among 370,000; activation, % at 6.8 µM; HEK293 ssDAF-12/GRIP1 lit1-tk-luc reporter, luminescence; % of 3 µM dafachronic acid response;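 active = activation above the mean over all tested compounds plus 3 SD, cut at about 0.9% in these data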
SMARCA2 conf: SMARCA2 activation, confirmation screen; hit rate 30% among 3,500; shares compounds with SMARCA2 activ; MG213 cells, MMTV-luciferase with dexamethasone, luminescence, overnight; MG213 cells expressing E1A, Rb sequestered; DMSO wells 0%, reference activator 100%; activation, % at 9.1 µM;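 active = activation above its plate's cutoff, the mean activation of tested wells plus 3 SD, cut at about 7.9% in these data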
GAL4-VP16 Luc: counter-screen for SMARCA2 activators: GAL4-VP16 luciferase reporter activation; shares compounds with SMARCA2 activ; HEK293 GAL4-VP16 pG5luc reporter, luciferase luminescence; scaled: DMSO wells 0%, SAHA wells 100%; activation, % at 9.1 µM; AID 686939; hit rate 41% among 3,500;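 active = activation above the solvent-only control well mean plus 3 SD, averaged across control plates, cut at about 5.2% in these data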
Large screens that a line does not name were inactive (follow-up assays come after a bar, where shown). This is a sample that favours compounds with a hit; in the whole collection about 4.8% have one here.

Nn1cc(-c2ccccc2)nc1SCC(=O)Nc1ccc(S(N)(=O)=O)cc1	none
O=C1CCCCCC(=O)[C@H](O)C[C@H](c2ccccc2)O1	none (no result: DAX1 inh-1)
O=C(c1ccc(CS(=O)(=O)c2ccc(Br)cc2)o1)N1CCCC1	none
CN1CCCC1CCNc1ccc2oc3ccccc3c(=O)c2c1 (centres undefined)	none (no result: DAX1 inh-1)
CCN(CC)S(=O)(=O)c1ccc(NC(=O)c2ccccn2)cc1	SMARCA2 activ 9.8 | SMARCA2 conf inactive | GAL4-VP16 Luc 8.5
Cc1cc(NC(=O)CC2CCCC2)ccc1Br	SMARCA2 activ 11.0 | SMARCA2 conf inactive | GAL4-VP16 Luc 8.6
COCCNC(=O)/C(C#N)=C/C=C/c1ccccc1[N+](=O)[O-]	SMARCA2 activ 12 | SMARCA2 conf 18 | GAL4-VP16 Luc inactive
CCOC(=O)C[n+]1c(C)csc1C	SMARCA2 activ 8.6 | SMARCA2 conf inactive | GAL4-VP16 Luc inactive
COc1ccc(-n2c(Cc3cc(=O)[nH]c(=O)[nH]3)nnc2SCC(=O)N2CCC(C)CC2)cc1	none
O=C(CSc1nnc(-c2ccccc2)n1-c1ccc(Cl)cc1)NN=Cc1c[nH]c2ccccc12	none (no result: DAX1 inh-1)
C/C(=N\NC(=O)c1ccc(CN(C)S(=O)(=O)c2ccc(C)cc2)cc1)c1ccc(OC(F)F)cc1	none
Cc1c(O)nc(SCC(=O)Nc2nccs2)n(-c2ccccc2F)c1=O	none
COc1ccc(-c2ccc(SCC(=O)N3c4ccccc4CC3C)nn2)cc1OC (centres undefined)	SMARCA2 activ 13 | SMARCA2 conf inactive | GAL4-VP16 Luc inactive
COc1ccc(CCNC(=O)CCc2ccccc2)cc1OC	none (no result: DAX1 inh-1)
N=c1c2c(-c3ccccc3)c(-c3ccccc3)n(Cc3ccccc3)c2ncn1CCCn1ccnc1	SMARCA2 activ 14.6 | SMARCA2 conf inactive | GAL4-VP16 Luc inactive
c1ccc(CSc2nnc(NC3CCCCC3)s2)cc1	SMARCA2 activ 16, hgDAF-12 ag 12 | SMARCA2 conf inactive | GAL4-VP16 Luc 8.6
CN1[C@@H](Cc2ccccc2)COc2cccc(F)c2S1(=O)=O	none (no result: DAX1 inh-1)
Cc1ccc(NNC(=O)c2c(C)noc2C)cc1Cl	SMARCA2 activ 11.9 | SMARCA2 conf inactive | GAL4-VP16 Luc inactive
COc1ccc(C2OC(=O)C(C)(C)C(=O)C2(C)C)cc1OC (centres undefined)	none
C[C@@H]1CN([C@@H](C)CO)C(=O)CCCn2nncc2CO[C@H]1CN(C)C(=O)C1CCCCC1	none
COc1cc(C=O)ccc1OCc1ccccc1Br	hcDAF-12 act 6.2, SMARCA2 activ 15 | SMARCA2 conf inactive | GAL4-VP16 Luc 8.0
Cc1ccccc1NC(=O)Nc1nc2ccc(S(C)(=O)=O)cc2s1	SMARCA2 activ 9.2, DAX1 inh-1 9.0 | SMARCA2 conf inactive | GAL4-VP16 Luc inactive
Cc1ccc(C)c(S(=O)(=O)N2CCN(C(=O)c3cc(S(=O)(=O)NCc4ccccc4)ccc3C)CC2)c1	none
CCN(CCC(=O)Nc1cc([N+](=O)[O-])ccc1OC)Cc1ccccc1	SMARCA2 activ 9.7 | SMARCA2 conf inactive | GAL4-VP16 Luc inactive
COc1ccc(NC(=O)CSc2ccccc2)c([N+](=O)[O-])c1	SMARCA2 activ 8.4 | SMARCA2 conf inactive | GAL4-VP16 Luc inactive
Cc1cc(NC(=O)c2ccco2)ccc1NC(=O)c1ccco1	SMARCA2 activ 9.7 | SMARCA2 conf inactive | GAL4-VP16 Luc inactive
CN(CC(=O)NCc1ccncc1)S(=O)(=O)c1ccc(F)cc1	SMARCA2 activ 8.3 | SMARCA2 conf inactive | GAL4-VP16 Luc inactive
COc1ccc(-c2nc(CCl)cs2)cc1OC	none
COc1ccc(C(O)c2nc(-c3cccc4cccnc34)cs2)cc1 (centres undefined)	none (no result: DAX1 inh-1)
O=C(Nc1ccc(Cl)cc1)c1csc([C@@H]2O[C@H](CO)[C@@H](O)[C@H]2O)n1	none (no result: DAX1 inh-1)
COc1ccc(Nc2ncnc3ccccc23)c(OC)c1	SMARCA2 activ 9.0 | SMARCA2 conf inactive | GAL4-VP16 Luc inactive
N#Cc1ccccc1OCC(=O)Nc1ccc2c(c1)OCCO2	hcDAF-12 act 6.5, SMARCA2 activ 8.5, DAX1 inh-2 4.1, hgDAF-12 ag 12 | SMARCA2 conf inactive | GAL4-VP16 Luc 6.3
N#C/C(=C(/O)CN1CCCCC1)c1nc(-c2ccc(Cl)cc2)cs1	none
Cc1nnc(NC(=O)c2ccc3c(c2)OCO3)s1	SMARCA2 activ 10, hgDAF-12 ag 12 | SMARCA2 conf inactive | GAL4-VP16 Luc 9.5
OC(c1ccc(-c2ccccc2)cc1)c1ncc(-c2ccc(F)cc2)[nH]1 (centres undefined)	none (no result: DAX1 inh-1)
O=C(NC(=S)N1CCc2ccccc21)c1ccccc1	SMARCA2 activ 8.5 | SMARCA2 conf inactive | GAL4-VP16 Luc inactive
NC(=O)Cc1ccc(C(=O)c2ccccc2)s1	none
CC1CCCN(C(=O)c2ccc3c(c2)OCCO3)C1 (centres undefined)	SMARCA2 activ 9.9 | SMARCA2 conf inactive | GAL4-VP16 Luc 5.5
CCN(CCn1cccn1)C(=O)CCc1nnc(CCCc2ccccc2)o1	SMARCA2 activ 8.7, hgDAF-12 ag 13, ssDAF12 agonist 1.0 | SMARCA2 conf 11 | GAL4-VP16 Luc 6.4
COc1ccc(-c2ccc3oc(-c4ccsc4)cc(=O)c3c2)cn1	none
COc1ccc(-c2noc(-c3ccc4c(c3)OCO4)n2)cc1	SMARCA2 activ 14.5 | SMARCA2 conf 15.4 | GAL4-VP16 Luc 9.3
Cn1/c(=N/NC(=O)c2ccccc2F)sc2ccccc21	SMARCA2 activ 8.0 | SMARCA2 conf inactive | GAL4-VP16 Luc 8.2
C=CCNC(=O)c1cnn(-c2ccccc2)c1-c1ccccc1	none
CCN(CC)S(=O)(=O)c1cc(C(=O)OCC(=O)NC2CCCc3ccccc32)ccc1C (centres undefined)	SMARCA2 activ 11.1 | SMARCA2 conf inactive | GAL4-VP16 Luc inactive
CCn1c(/C=C/c2ccccc2[N+](=O)[O-])nc2ccccc2c1=O	none
N#C/C(=C\c1ccc([N+](=O)[O-])cc1)c1ccccn1	SMARCA2 activ 10.3 | SMARCA2 conf inactive | GAL4-VP16 Luc 6.7
O=C1NC(Cc2ccccc2)c2nc3ccc(Cl)cc3c(=O)n2-c2ncccc21 (centres undefined)	none
Cc1ccc2c(ccc[n+]2CC(=O)c2ccccc2)c1	SMARCA2 activ 12 | SMARCA2 conf inactive | GAL4-VP16 Luc inactive
CC(C)C[C@@H](CO)NS(=O)(=O)c1cc(Cl)ccc1F	none
Cc1cccc(OCC(=O)Nc2cccc(O)c2)c1	none

Source: PubChem
